# Screens (PubChem BioAssay)
# This is one part of a sample in which hits are shown more often than they occur.
# CtBP-E1A blk = inhibitors of CtBP/E1A interaction; AlphaScreen GST-E1A/His-CtBP binding, 1536-well; active compounds read low; activity change, % (concentration not given with the values); 0.49% of 340,000 active; AID 651724
#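 Protein mix (5X: 125 nM each GST-E1A, His-CtBP) was incubated with pinned compound 2 h at 37 deg C in dark, in 50 mM Tris pH 8.0 buffer with 300 mM NaCl. Glutathione donor and nickel acceptor beads followed; AlphaScreen signal read after 1 h.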
# Six1-Eya2 blk = inhibitors of human Six1/Eya2 interaction; 0.56% of 360,000 active; activity change, % (test concentration not listed); AlphaScreen GST-Six1/His-Eya2 binding, biochemical; active compounds read low; AID 651725
#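 GST-Six1 + His-Eya2 (5X stock: 250/500 nM); Tris pH 8.0, 300 mM NaCl, 0.05% BSA, 0.02% Tween 20; GSH donor/Ni acceptor beads; 1 h 37 °C dark; AlphaScreen readout.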
# JMJD2E inh = JMJD2E (human) inhibition. JMJD2E catalytic domain, FDH-coupled NADH fluorescence (FDH is formaldehyde dehydrogenase). 1.6% of 230,000 active. Potency, µM (doses to about 57.1 µM), inactives show at the top dose activity change, negative = inhibition, most hits filed as inhibitors. AID 2147. B2RXH2; active = well fitted inhibition curve with a large enough effect, not every such curve was filed as active; inconclusive = small, poorly fitted or top-dose-only effect, or another doubt; inactive = no such curve, though single readings can be large or run the other way;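 note: potency is the fitted concentration of half-maximal effect; 0% = wells with enzyme and -100% = buffer wells without enzyme; nearly all actives have a fitted effect of over 50% in size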
# L3MBTL1 block = inhibitors of human L3MBTL1 | AlphaScreen L3MBTL1–H3K9me1 peptide binding | Q9Y468 | AID 485360 | Potency, µM (highest dose often 57.1 µM), inactives show top-dose activity, negative = inhibition, usual class: inhibitors | 0.66% of 230,000 active; active = well fitted inhibition curve with a large enough effect; inconclusive = small, poorly fitted or top-dose-only effect; inactive = no such curve, though single readings can be large or run the other way; note: potency is the fitted concentration of half-maximal effect; nearly all actives have a fitted effect of over 60% in size
#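 L3MBTL1 50 nM + b-AHA-H3(1-15)K9me1 75 nM, 30 min RT; compound added, 30 min RT; streptavidin donor/Ni-chelate acceptor beads 10 ug/mL each final, 30 min RT dark; AlphaScreen read.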
# Active calls of the source: *; ? = inconclusive; nt = no result given; [ ] = another dose, or the depositor's remark. Cut-off read from the data, not from the text of the source, unless noted: active = activity change below about -65%; inconclusive = mostly about -30% to -63%; inactive = weaker than that. Unless noted, % is set by controls: 0 for no effect and ±100 for the full control effect.
SMILES,CtBP-E1A blk,Six1-Eya2 blk,JMJD2E inh,L3MBTL1 block
O=C(N/N=C/c1ccc(O)cc1O)C(=O)N/N=C/c1ccc(O)cc1O,-92*,-68*,nt,0.71µM*
COc1ccc(NC(=O)CC2S/C(=N\c3nccs3)N(C)C2=O)cc1 (stereo not drawn),2,14,-7%,-4%
Cn1c(=O)c(N)c2c3c(c(Br)ccc31)C(=O)c1ccccc1-2,nt,?,25µM*,-27%
O=C(O)c1ccccc1-c1ccc(C=c2sc3nc4cc(Br)cnc4n3c2=O)o1,?,-69*,nt,nt
Cc1ccc2c(Cl)cc(Cl)c(OCC(=O)NCc3ccco3)c2n1,nt,nt,25µM*,nt
COc1ccc(C(=O)c2cc([N+](=O)[O-])ccc2N2CCCC2)cc1,6,-1,3%,-9%
O=C(COc1cccc2cccnc12)N/N=C/c1ccccc1O,-25,-18,7.9µM*,4%
NS(=O)(=O)c1ccc(N/C=C\C(=O)c2ccc(F)cc2)cc1,-25,-12,?,-23%
COc1ccccc1CNc1ccc(C(=O)O)cc1,-2,0,-4%,nt
COC(=O)C1(C)C=C(Nc2ccc(OC)cc2)C(=O)N1c1ccc(OC)cc1 (stereo not drawn),nt,nt,-18%,nt
O=C(CN(Cc1ccccc1)S(=O)(=O)c1ccc2c(c1)OCCO2)N/N=C/c1cccc(Br)c1,-7,-19,2%,4%
O=c1ccc(-c2ccc(S(=O)(=O)NCC3CCN(Cc4ccccc4F)CC3)s2)n[nH]1,-88*,-84*,nt,nt
Cc1cccc2cc(CN(Cc3ccco3)C(c3nnnn3CCc3ccccc3)C(C)C)c(=O)[nH]c12 (stereo not drawn),-7,-9,18µM*,-12%
O=c1[nH]c(=O)c2nnc(N/N=C/c3ccccc3F)nc2[nH]1,?,-19,1%,nt
CC(=O)NC(c1ccc(N(C)C)cc1)c1cc(Cl)c2cccnc2c1O (stereo not drawn),?,-81*,nt,nt
COc1cccc(/C=N/NC(=O)CNC(=O)C2COc3ccccc3O2)c1O (stereo not drawn),-83*,?,18µM*,6%
CN(CC(=O)N(C)CC(=O)Nc1c(Cl)cccc1Cl)Cc1ccccc1F,nt,1,nt,-7%
COc1ccc(C2=C(C=Nc3c(C)n(C)n(-c4ccccc4)c3=O)C(c3ccccc3C)c3ccccc3O2)cc1OC (stereo not drawn),-20,0,4%,nt
Brc1ccc(OCc2nc(-c3ccccn3)n[nH]2)cc1,-93*,-91*,?,nt
O=C1C(c2ccccc2)=[N+]([O-])c2ccccc21,2,7,nt,?
O=[N+]([O-])c1ccc(Cl)c2cccnc12,-2,-11,3%,6%
CN(C)c1ccc(C=Nc2ccc(N(C)C)cc2)cc1,?,?,20µM*,?
O=C(c1ccco1)N1CCN(C(=O)c2cc(-c3ccccn3)nc3ccc(Cl)cc23)CC1,-92*,-87*,-8%,9%[11.4 µM]
CCn1ccnc1CN1CCc2c([nH]c3ccccc23)C1C1CCCCC1 (stereo not drawn),0,-1,28µM*,-18%
O=C(O)C1Nc2c(O)cccc2C2C=CCC12 (stereo not drawn),-82*,0,18µM*,1µM*
SMILES,CtBP-E1A blk,Six1-Eya2 blk,JMJD2E inh,L3MBTL1 block
CCOC(=O)c1ccc(CC(=O)c2ccc(O)c(O)c2O)o1,-14,-2,3.2µM*,?
S=c1[nH]nc(-c2ccccc2)n1/N=C/C=C/c1ccco1,-1,-11,-7%,?
Cc1cc(O)ccc1C1(c2ccc(O)cc2C)OC(=O)c2ccccc21,-7,-4,3%,-3%
O=c1c(O)c(-c2ccc(O)c(O)c2)oc2c(OC[C@@H]3O[C@@H](O)[C@@H](O)[C@H](O)[C@H]3O)c(O)cc(O)c12,nt,nt,5µM*,nt
CCOc1ccc2c(c1)[N+](C)(C)C(C)(C)C=C2C,-19,2,-11%,28%
COC(=O)N/N=C\c1ccc(OC(=O)c2ccco2)cc1,4,-10,2%,nt
O=C(O)c1c2c(nc3ccc(S(=O)(=O)N4CCC(C(=O)NCc5ccccc5)CC4)cc13)CCCC2,-23,-73*,nt,nt
C[C@@H](C1[C@@H](O)CC2C3C=CC4C[C@@H](O)CC[C@]4(C)[C@H]3CC[C@@]21C)[C@@H]1CCCCN1 (stereo partly drawn),nt,nt,3%,nt
Cc1cc(C)cc(CC(=O)N2CCC2(C)C(=O)NS(=O)(=O)c2ccccc2)c1 (stereo not drawn),9,3,nt,nt
COc1ccc(-n2c(C)c(C)c3c(NCCCO)ncnc32)cc1,0,-5,nt,nt
CC1CC1C(=O)Nc1nc(-c2ccccn2)cs1 (stereo not drawn),-70*,-82*,-18%,nt
CC(C)C[C@@H](CC(=O)N[C@@H](CCC(=O)O)CC(=O)O)NC(=O)[C@@H]1CNCC[C@H]1NC(=O)C[C@H](CCCN)NC(=O)C[C@H](Cc1ccccc1)NC(=O)[C@@H]1CCCC[C@H]1N,nt,nt,-12%,nt
C[C@@H]1CN([C@@H](C)CO)C(=O)CCCn2nncc2CO[C@@H]1CN(C)C(=O)Nc1ccc(N2CCN(C)CC2)cc1,7,3,nt,nt
Cc1cc(N/N=C/c2ccc(O)cc2O)nc(-n2nc(C)cc2C)n1,-80*,-70*,14%,-1%
CCCCC1=CC2=CC(=O)C(C)(OC(=O)CC)C(=O)C2=CN1CCCN(CC)CC (stereo not drawn),nt,nt,-3%[11.4 µM],nt
Oc1ccc(N=C/C=C/c2cccc(Br)c2)cc1-c1nc2ccccc2s1,-24,-19,25µM*,?
CC(=O)N(\C=C/C=C/C=C1\Sc2ccccc2C1=O)c1ccccc1,14,-13,14µM*,nt
Cc1nn2c(-c3ccco3)nnc2c2ccccc12,-20,-18,4%,nt
OC[C@@H](O)CN1CCN(c2ccccc2)CC1,nt,nt,6%[25.5 µM],nt
COc1ccc(OCCCC(=O)OCC(=O)NNC(=O)c2ccc([N+](=O)[O-])cc2)cc1,-10,-1,nt,2%
CCOc1ccccc1N1CCN(Cc2ccco2)CC1,-11,-14,-1%,nt
CCN1/C(=C/c2ccc3cc(C)ccc3[n+]2C)Sc2ccc3sccc3c21,nt,-16,-9%,-23%
O=[N+]([O-])c1cc([N+](=O)[O-])c2oc(-c3ccccc3)c(Br)c2c1O,-7,-19,nt,nt
Cc1ccc2[nH]c(=O)c(C3C(C#N)=C(N)Oc4c3ccc3cccnc43)cc2c1 (stereo not drawn),-92*,?,?,nt
O=C(Oc1ccc(C(=S)N2CCOCC2)cc1)c1cccc(Cl)c1,0,-80*,nt,-9%
SMILES,CtBP-E1A blk,Six1-Eya2 blk,JMJD2E inh,L3MBTL1 block
Cc1[nH]c(=O)[nH]c1C(=O)CCCCC(=O)OCC(=O)Nc1ccccn1,-9,-1,2%,0.71µM*
COC(=O)CC1c2ccccc2C(Cc2ccc3c(c2)OCO3)=C(C)N1C(=O)OC (stereo not drawn),nt,nt,-1%,nt
O=C(CN1C(=O)NC2(CCCC2)C1=O)NNC(=O)c1ccccc1,8,4,nt,0%
COc1cc(N=c2ssnc2Cl)c(OC)cc1Cl,?,-5,13µM*,-10%
C/C(=N\OCc1nc2ccccc2c(=O)n1/N=C/c1cc([N+](=O)[O-])ccc1O)c1ccccc1,-8,?,?,nt
CCOc1ccccc1N1C(=O)CC(Nc2ccc(N3CCOCC3)cc2)C1=O (stereo not drawn),-12,-13,4%,28µM*
Cc1csc(NC(=O)CSc2ccc(-c3ccccn3)nn2)n1,nt,-86*,?,nt
O=C1/C(=C/c2ccc(O)c(O)c2)Oc2cc(O)ccc21,-1,-26,16µM*,nt
Cc1nn(-c2ccccc2)c(N2CCCC2)c1/C=N/NC(=O)c1ccccc1O,?,?,?,6%
COc1cccc(/C=N/NC(=O)CNC(=O)c2ccc3c(c2)OCCO3)c1O,?,-88*,-3%,13%
CC(Sc1nnnn1-c1ccc(O)cc1)C(=O)NNC(=O)c1ccc(F)cc1 (stereo not drawn),-1,0,nt,8%
C/C(=N/NC(=O)c1ccncc1)C1=C(O)CC(C)(C)CC1=O,-12,3,14µM*,-1%
